{"source": "PubChem BioAssay AID588405", "about": "(Sanford-Burnham Center for Chemical Genomics, 2011)", "note": "Several values for one entry are separate records, joined by “and”; a condition that tells them apart may be missing. Equal entries are not always repeated. In all, about 360,000 compounds went through this assay and about 6,200 (1.7%) were called active.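 Rule for the calls: active = inhibition of at least 50% at 20 µM; inactive = the rest.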 The list comes from a sample in which actives are over-represented; it also holds similar structures and randomly drawn compounds. Where a structure was tested more than once in an assay, its records may differ in their call."}
{"experiment": "Peg3 promoter-driven luciferase inhibitors, primary screen, cell-based, HeLa, luciferase luminescence (AID 588405)", "conditions": "HeLa PEG-Prom luciferase reporter, overnight, at 20 µM, stronger effect = higher value"}
{"smiles": "COc1cc2[nH]c(=S)n(Cc3ccc(F)cc3)c(=O)c2cc1OC", "inhibition": "13.7% (inactive)"}
{"smiles": "Cc1occc1C(=O)N/N=C/c1ccc(-c2cccc([N+](=O)[O-])c2)o1", "inhibition": "-11.9% (inactive)"}
{"smiles": "N#Cc1cccc(NC(=O)COC(=O)c2ccccc2C(=O)c2ccc(Cl)c([N+](=O)[O-])c2)c1", "inhibition": "108% (active)"}
{"smiles": "CCc1nc2ccccc2c(C(=O)NCc2ccc(OC)cc2)c1C", "inhibition": "16.9% (inactive)"}
{"smiles": "Cc1ccc(-c2nc3ccc(Cl)cn3c2Cc2ccccc2)cc1", "inhibition": "-130% (inactive)"}
{"smiles": "CCc1ccc(-n2c(SCc3cc(=O)n4cc(Br)ccc4n3)nc3[nH]ncc3c2=O)cc1", "inhibition": "54.1% (active)"}
{"smiles": "C#CCCOC(=O)N1C2=NC(C(=O)OC)=C(C(=O)OC)[C@@H]3N(C)c4ccc(OC)cc4[C@]23C[C@H]1C(=O)OC", "inhibition": "-3.24% (inactive)"}
{"smiles": "O=C(N/N=C\\c1ccc(Br)cc1)c1ccc(Cn2cccn2)o1", "inhibition": "-62.6% (inactive)"}
{"smiles": "O=C1C(Cl)=C(Oc2ccccc2)C(=O)c2ccccc21", "inhibition": "104% (active)"}
{"smiles": "NC(c1csc(NC(=O)Nc2ccccc2Oc2ccccc2)n1)c1ccccc1Cl", "note": "(stereo not given)", "inhibition": "58.1% (active)"}
{"smiles": "OC[C@@H]1CN(Cc2cccs2)C[C@H](n2cnc3c(Nc4ccccc4)ncnc32)O1", "inhibition": "-9.51% (inactive)"}
{"smiles": "CCn1cc(C(=O)NCC2COc3ccccc3O2)c2cc(OC)c(OC)cc2c1=O", "note": "(stereo not given)", "inhibition": "8.43% (inactive)"}
{"smiles": "COC(=O)/C=C\\C(=O)Nc1cccc([N+](=O)[O-])c1", "inhibition": "106% (active)"}
{"smiles": "COc1ccccc1-n1c(SCC(=O)Nc2cccc(C(=O)O)c2)nnc1-c1ccccc1O", "inhibition": "-4.09% (inactive)"}
{"smiles": "CC(C)(C(=O)N1CCC1(C)C(=O)NS(=O)(=O)c1ccc(Br)cc1)c1ccccc1", "note": "(stereo not given)", "inhibition": "3.42% (inactive)"}
{"smiles": "CNC(=O)c1[nH]cnc1C(=O)N[C@@H](CC(C)C)C(=O)OCc1ccccc1", "inhibition": "4.89% (inactive)"}
{"smiles": "CCOC(=O)c1cn(CC)c2cc(F)c(F)cc2c1=O", "inhibition": "-7.48% (inactive)"}
{"smiles": "Nc1nonc1-n1nnc(C(=O)N/N=C\\c2ccncc2)c1CN1CCCCC1", "inhibition": "23.4% (inactive)"}
{"smiles": "O=C(NCC12CC3CC(C1)CC(CNC(=O)N1CCCC1)(C3)C2)N1CCCC1", "inhibition": "18.2% (inactive)"}
{"smiles": "CCc1cccc(C)c1NC(=S)N(CCCN1CCN(C)CC1)Cc1cccs1", "inhibition": "12% (inactive)"}
{"smiles": "O=C(/C=C/c1ccc(Cl)c([N+](=O)[O-])c1)c1ccc(O)cc1", "inhibition": "104% (active)"}
{"smiles": "CC12CCC(C(=O)N(NC(=O)c3ccccc3O)C1=O)C2(C)C", "note": "(stereo not given)", "inhibition": "53.1% (active)"}
{"smiles": "O=C(NCC(=O)N1CCN(c2ccccc2F)CC1)c1cccs1", "inhibition": "-57% (inactive)"}
{"smiles": "CCCS(=O)(=O)NC(=O)C1(C)CCCN(C(=O)c2cccs2)C1", "note": "(stereo not given)", "inhibition": "12.1% (inactive)"}
{"smiles": "O=C(CSc1nc(Nc2ccccc2)nc(N2CCOCC2)n1)Nc1cc(Cl)ccc1O", "inhibition": "86.5% (active)"}
{"smiles": "O=C(NCCN1CCOCC1)c1ccc(/C=C2\\Sc3ccccc3N(Cc3ccc(F)cc3)C2=O)cc1", "inhibition": "66.6% (active)"}
{"smiles": "CN(Cc1ccccc1F)c1cc2c(c3c1ccn3C)C1CCC2O1", "note": "(stereo not given)", "inhibition": "33.1% (inactive)"}
{"smiles": "O=C(NC(c1ccc(Cl)cc1)c1cnccn1)C1CCN(Cc2ccc(Cl)cc2)CC1", "note": "(stereo not given)", "inhibition": "6.83% (inactive)"}
{"smiles": "CCCC[C@@H]1CN=C(N)N1CCc1cccc(F)c1", "inhibition": "2.77% (inactive)"}
{"smiles": "CCOc1ccc(Cl)cc1-c1cc(C(=O)NCc2cccs2)[nH]n1", "inhibition": "-9.07% (inactive)"}
{"smiles": "O=C(NCc1ccc(F)cc1)c1cc(C2CCCCN2C(=O)c2cccs2)on1", "note": "(stereo not given)", "inhibition": "12.7% (inactive)"}
{"smiles": "O=C(N/N=C/c1ccccn1)C12CC3CC(CC(C3)C1)C2", "inhibition": "-8.28% (inactive)"}
{"smiles": "COc1cncc(-c2cnc3sc(NCCc4ccccn4)nn23)c1", "inhibition": "37.3% (inactive)"}
{"smiles": "COc1cc(NC(=O)c2cncc(-c3ccc(C#N)cc3)c2)cc(C(=O)Nc2cccc(C(F)(F)F)c2)c1", "inhibition": "22% (inactive) and 56% (active)"}
{"smiles": "O=C(Nc1ccccc1)c1nnsc1S(=O)(=O)c1ccc(Cl)cc1", "inhibition": "67.4% (active)"}
{"smiles": "CS/C(=C\\C(=O)c1ccco1)Nc1ccccc1Cl", "inhibition": "-49.5% (inactive)"}
{"smiles": "CN(C)C(=S)Nc1ccc(Br)cc1Cl", "inhibition": "4.24% (inactive)"}
{"smiles": "COc1ccc(CNC(=O)c2ccc(-c3cccnc3)c3ccoc23)cc1OC", "inhibition": "10.8% (inactive)"}
{"smiles": "Cc1ccc(CNC(=O)c2cccnc2Cl)cc1", "inhibition": "-0.53% (inactive)"}
{"smiles": "O=C(c1cc(C2CCCCN2S(=O)(=O)c2ccccc2)on1)N1CCOCC1", "note": "(stereo not given)", "inhibition": "1.6% (inactive)"}
{"smiles": "CCCCC[C@@H]1C=C(C(=O)OCC)[C@H](c2ccccc2)N1S(=O)(=O)c1ccc(C)cc1", "inhibition": "12.8% (inactive)"}
{"smiles": "CCc1ccc([C@@H]2CC(=O)[C@@H]3CN(S(=O)(=O)c4ccc(C)cc4)[C@H](c4ccc(Cl)cc4)C[C@@H]3N2S(=O)(=O)c2ccc(C)cc2)cc1", "inhibition": "15.4% (inactive)"}
{"smiles": "Cc1ccc(-c2ccc(=O)n(CC(=O)NCCCN3CCCCC3)n2)cc1", "inhibition": "5% (inactive)"}
{"smiles": "Cc1ccc(F)c(S(=O)(=O)NC(=O)C2(C)CCN2C(=O)CCc2cccs2)c1", "note": "(stereo not given)", "inhibition": "-1.22% (inactive)"}
{"smiles": "O=C(Oc1ccc(-c2nc(-c3ccccn3)no2)cc1)c1ccccc1", "inhibition": "66.5% (active)"}
{"smiles": "Cc1c(C(=O)NCc2ccc(C#N)cc2)sc(=O)n1Cc1ccc(C(=O)N(C)C)cc1", "inhibition": "7.87% (inactive)"}
{"smiles": "O=C(NCCN1CCOCC1)c1ccccc1N1C(=O)[C@@H]2Cc3c([nH]c4ccccc34)C(c3cccc(Cl)c3)N2C1=O", "note": "(stereo not given in full)", "inhibition": "20.3% (inactive)"}
{"smiles": "c1ccc(C[C@H]2CNCCN2CCC23CC4CC(CC(C4)C2)C3)cc1", "inhibition": "96.8% (active)"}
{"smiles": "CCCC(=O)N1CCC1(C)C(=O)NS(=O)(=O)c1ccc(Cl)cc1", "note": "(stereo not given)", "inhibition": "3.54% (inactive)"}
{"smiles": "O=C(COc1ccc2ccccc2c1)N1CCN(C(=O)c2cccs2)CC1", "inhibition": "3.04% (inactive)"}
{"smiles": "S=c1nc2ccccc2c2nc(-c3cccnc3)[nH]n12", "inhibition": "-35.9% (inactive)"}
{"smiles": "COCCNc1nc(NCc2ccc(NC(C)=O)cc2)c2sccc2n1", "inhibition": "20.4% (inactive)"}
{"smiles": "CC(=O)Nc1ccc(S(=O)(=O)N(C)c2nc3ccccc3nc2Cl)cc1", "inhibition": "2.27% (inactive)"}
{"smiles": "COc1ccc(-c2cc3nc(NCCOc4ccccc4)ccn3n2)cc1", "inhibition": "-70.4% (inactive)"}
{"smiles": "CCCCN(C=O)c1c(CC)nc2c(OCCC3CCCCC3)cccn12", "inhibition": "18.3% (inactive)"}
{"smiles": "CCNC(=O)C1CCCN(C(=O)c2cc(F)ccc2C)CC1", "note": "(stereo not given)", "inhibition": "2.54% (inactive)"}
{"smiles": "Cc1cnc(C(=O)OCC(=O)Nc2ccc(Cl)cc2Cl)cn1", "inhibition": "-12% (inactive)"}
{"smiles": "CCCC(=O)N1CCC1(C)C(=O)Nc1ccc(-n2cncn2)cc1", "note": "(stereo not given)", "inhibition": "5.62% (inactive)"}
{"smiles": "Cc1noc(C)c1COC(=O)Cn1c(C)nc2ccccc21", "inhibition": "8.44% (inactive)"}
{"smiles": "CCOC(=O)N1CCN(C(=O)c2n[nH]c(=O)c3ccccc23)CC1", "inhibition": "6.99% (inactive)"}
{"smiles": "Cc1ccc(C)c(S(=O)(=O)N2CCN(c3ncnc4sccc34)CC2)c1", "inhibition": "58.5% (active)"}
{"smiles": "Cc1cc(C(=O)CCl)c(C)n1CC1COc2ccccc2O1", "note": "(stereo not given)", "inhibition": "103% (active)"}
{"smiles": "CC(=O)Nc1ccc(C=Cc2ccc([N+](=O)[O-])cc2)cc1", "inhibition": "-310% (inactive)"}
{"smiles": "Cc1nnsc1S(=O)(=O)Cc1ccccc1Cl", "inhibition": "14.5% (inactive)"}
{"smiles": "O=C(/C=C/c1ccc(F)cc1)NC(=S)NNC(=O)c1cccnc1", "inhibition": "8.82% (inactive)"}
{"smiles": "O=C(COc1ccc(-n2cnnn2)cc1)Nc1ccccc1Cl", "inhibition": "-1.45% (inactive)"}
{"smiles": "COc1ccc2[nH]c(=O)c(CN(Cc3cccnc3)S(=O)(=O)c3ccccc3F)cc2c1", "inhibition": "59.6% (active)"}
{"smiles": "CCNC(=O)C1(C)CCCN(C(=O)c2ccc3ccccc3n2)C1", "note": "(stereo not given)", "inhibition": "-7.45% (inactive)"}
{"smiles": "COc1ccc(Nc2ncnc3ccc(Br)cc23)c(OC)c1", "inhibition": "88.1% (active)"}
{"smiles": "NC(Cc1ccccc1)c1csc(Nc2cc(Oc3ccccc3)ncn2)n1", "note": "(stereo not given)", "inhibition": "54.6% (active)"}
{"smiles": "O=C(CCn1c(=S)[nH]c2cc3c(cc2c1=O)OCO3)NCc1ccc(Cl)cc1", "inhibition": "9.93% (inactive)"}
{"smiles": "CCCC(=O)N1CCC1(C)C(=O)NCc1ccc(SC)cc1", "note": "(stereo not given)", "inhibition": "-5.97% (inactive)"}
{"smiles": "Nc1nc(CSc2nnnn2-c2ccccc2)nc(Nc2ccccc2)n1", "inhibition": "6.46% (inactive)"}
{"smiles": "COc1ccc(OC)c(NC(=O)c2cc(-c3cc(F)ccc3OCC3CCCO3)n[nH]2)c1", "note": "(stereo not given)", "inhibition": "25.5% (inactive)"}
{"smiles": "N#CCSc1nc(-c2ccccc2)nc2ccc(F)cc12", "inhibition": "16.9% (inactive)"}
{"smiles": "CC1(C(=O)NS(=O)(=O)C2CC2)CCCN(C(=O)CSc2ccccc2)C1", "note": "(stereo not given)", "inhibition": "8.07% (inactive)"}
{"smiles": "CN1CCc2ccccc2C1Cc1ccccc1NC(=O)c1sc2ccccc2c1Cl", "note": "(stereo not given)", "inhibition": "-137% (inactive)"}
{"smiles": "CC1=C(C(=O)N(C(C)C)C(C)C)CC(CC(=O)NCCCCc2ccccc2)C(=O)N1CCC1=CCCCC1", "note": "(stereo not given)", "inhibition": "18.7% (inactive)"}
{"smiles": "CCOC(=O)c1c(-c2ccccc2)oc2cc(Br)c(O)c(C=O)c12", "inhibition": "69.1% (active)"}
{"smiles": "Oc1cccc2cc(-c3ccncc3)cnc12", "inhibition": "-97.7% (inactive)"}
{"smiles": "Cc1c(C)n(Cc2ccc(Cl)cc2)c2ccc(C(=O)NCCCN3CCOCC3)cc12", "inhibition": "47.1% (inactive)"}
{"smiles": "Cc1cc(Br)cn2c(Cc3ccccc3C(F)(F)F)c(C3CCCCC3)nc12", "inhibition": "5.05% (inactive)"}
{"smiles": "COC(=O)[C@@H]1C[C@@]2(O)[C@H](O)[C@H](O)[C@H](O)C[C@H]2N1Cc1ccc(C(C)(C)C)cc1", "inhibition": "2.16% (inactive)"}
{"smiles": "Cc1ccc(C(O)c2ncc(-c3ccccc3F)[nH]2)cc1F", "note": "(stereo not given)", "inhibition": "-67.5% (inactive)"}
{"smiles": "CC1=C(C(=O)N2CCOCC2)CC(CC(=O)NCc2cccs2)C(=O)N1CCCN1CCCC1=O", "note": "(stereo not given)", "inhibition": "0.54% (inactive)"}
{"smiles": "COc1cccc(-c2cnc3c(NC(C)=O)cc(-c4cc(F)ccc4OC)cn23)c1", "inhibition": "23.8% (inactive)"}
{"smiles": "CN(CCOc1ccc(CC2SC(=O)NC2=O)cc1)c1ccccn1", "note": "(stereo not given)", "inhibition": "-26.7% (inactive) and -30.1% (inactive)"}
{"smiles": "Nc1ccccc1SC(C[N+](=O)[O-])c1ccccc1", "note": "(stereo not given)", "inhibition": "63.5% (active)"}
{"smiles": "CCn1c(=O)c(=O)[nH]c2c(=O)oc3ccc(S(=O)(=O)Nc4ccc(OC)cc4)cc3c21", "inhibition": "-5.21% (inactive)"}
{"smiles": "CCOc1ccc(-c2nc(N)ncc2-c2ccccc2OC)c(O)c1", "inhibition": "1.53% (inactive)"}
